High-throughput results deposited in PubChem BioAssay by Pan Lab, Icahn School of Medicine at Mount Sinai.
This excerpt belongs to a sample that is enriched for hits.
ROC1-CUL1 inh: blocks human RBX1-Cullin-1 di-ubiquitin formation; P62877+Q13616; actives 0.6% (n = 140,000); inhibition, % at 10 µM; AID 1347404; in vitro K48 di-Ub FRET, acceptor:donor ratio, 45 min; in the data active = inhibition above about 25%
Target sequence (P62877 whole entry, looked up): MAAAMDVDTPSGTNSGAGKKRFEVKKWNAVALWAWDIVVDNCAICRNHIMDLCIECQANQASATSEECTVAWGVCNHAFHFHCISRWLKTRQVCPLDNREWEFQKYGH
Target sequence (Q13616 whole entry, looked up): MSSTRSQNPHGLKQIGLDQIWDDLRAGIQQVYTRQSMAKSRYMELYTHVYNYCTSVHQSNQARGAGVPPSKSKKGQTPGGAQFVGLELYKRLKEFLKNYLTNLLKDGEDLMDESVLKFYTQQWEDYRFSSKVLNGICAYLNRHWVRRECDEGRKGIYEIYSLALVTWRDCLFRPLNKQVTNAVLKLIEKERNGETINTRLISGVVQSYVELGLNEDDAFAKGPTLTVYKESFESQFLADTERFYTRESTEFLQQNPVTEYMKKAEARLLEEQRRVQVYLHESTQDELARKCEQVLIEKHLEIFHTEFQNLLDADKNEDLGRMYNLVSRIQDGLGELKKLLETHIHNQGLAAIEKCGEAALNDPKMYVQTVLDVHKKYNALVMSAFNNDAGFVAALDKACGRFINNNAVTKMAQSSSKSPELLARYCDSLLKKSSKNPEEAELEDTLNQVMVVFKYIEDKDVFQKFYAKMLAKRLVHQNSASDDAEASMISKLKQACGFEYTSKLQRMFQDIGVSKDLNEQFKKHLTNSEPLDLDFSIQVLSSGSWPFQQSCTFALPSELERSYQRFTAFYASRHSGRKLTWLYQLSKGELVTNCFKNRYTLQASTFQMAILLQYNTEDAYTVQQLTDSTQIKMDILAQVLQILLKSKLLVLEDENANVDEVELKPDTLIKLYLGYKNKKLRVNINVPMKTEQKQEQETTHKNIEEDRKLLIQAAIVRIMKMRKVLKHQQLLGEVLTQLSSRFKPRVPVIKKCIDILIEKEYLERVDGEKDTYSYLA
A number is an active result; 0 = inactive.

SMILES | ROC1-CUL1 inh
O=C1NN(c2ccc(I)cc2)C(=O)/C1=C\c1ccccc1O | 0
CCN=C1CC=CC=C(C(=O)/C=C/c2ncccc2C)C1=O | 36
Fc1cccc2c1N[C@@H](c1cccc(Br)c1)[C@H]1CC=C[C@@H]21 | 0
CCCN1C(=O)/C(=C/c2cc(-c3ccccc3)n(-c3ccc(C(=O)OCC)cc3)c2-c2ccccc2)C(=O)N(c2ccccc2)C1=S | 0
COc1cccc(C(=O)Oc2c(Sc3ccc(C)cc3)c(C)nn2C(C)(C)C)c1OC | 0
NCCNC(=O)c1c(NC(=O)c2ccccc2)sc2c1CCCC2 | 34
COc1cc(CC2=NC(=S)N(C)C2=O)c(Br)cc1OCc1ccc(Cl)cc1 | 0
Cc1ccc(-c2ccc(/C=C3/SC(N4CCOCC4)=NC3=O)o2)c(Br)c1 | 0
CCOC(=O)c1nn(-c2ccc(C)cc2)c(N=Nc2ccc3c(c2)OCCO3)c1O | 0
CN(C)c1ccc(-c2nc(-c3ccccc3F)no2)cn1 | 0
CC1=NN(c2ccccc2)C(=O)C1C(=O)c1ccc(Cl)cc1 (stereo not given) | 0
CC1=C(C#N)C(=O)N(CC(C)C)C(=O)/C1=C/c1ccc(-c2ccc(Cl)cc2)o1 | 0
COCCN1CCC(CN(Cc2ccncc2)Cc2ncc[nH]2)CC1 | 0
O=C(c1cnn2ccccc12)N1CCC(c2cc(=O)[nH]cn2)CC1 | 0
CN1CC=C2C(C#N)C(=N)C(C#N)(C#N)C(c3ccco3)C2C1 (stereo not given) | 0
CC1([N+](=O)[O-])COCN(Cc2ccccc2)C1 (stereo not given) | 0
Cc1ccc2nc(/C(C#N)=C/c3ccccc3Cl)[nH]c2c1 | 0
CS(=O)(=O)C(C(=O)c1ccccc1)C(=O)c1ccccc1 | 0
CCOC(=O)c1c(C)sc(-c2c(-c3ccccc3)[nH]c3[nH]c(=O)[nH]c(=O)c23)c1O | 0
CC(=O)Oc1cccc(/C=C2/C(=O)NN(c3ccc(F)cc3)C2=O)c1 | 0
CCCCCOc1ccc(C2C(C(=O)c3cc4ccccc4o3)C(=O)C(=O)N2c2nc(C)c(C(C)=O)s2)cc1OC (stereo not given) | 0
O=C1C(=C2SCCS2)CC/C1=C\c1ccco1 | 73
COC(=O)c1ccccc1OC(=O)c1cc(OC)c(OC)c(OC)c1 | 0
CCN=C1CC=CC=C(C(=O)/C=C/c2ccc3c(c2)OCO3)C1=O | 0
CN(C)c1ccccc1/C=C1\Oc2ccccc2C1=O | 27
SMILES | ROC1-CUL1 inh
Cc1ccc(S(=O)(=O)Nc2ccc(CCc3nc4ccccc4o3)cc2)cc1 | 0
COC(=O)C(O)(C1C(=O)N(c2ccccc2)N=C1C)C(F)(F)F (stereo not given) | 75.2
O=C1NN(c2ccc(Br)cc2)C(=O)/C1=C\c1ccc(F)cc1 | 86.3
O=C1Oc2ccccc2C(=O)C1Sc1ccc(Cl)cc1 (stereo not given) | 0
CC(=O)N1CCC(Oc2ccc(Cl)cc2C(=O)N2CCCC2c2nccs2)CC1 (stereo not given) | 0
CCc1ccc(-c2n[nH]c3c2CN(C(=O)c2cnn4ccccc24)CC3)cc1 | 0
COc1cc(OC)cc(N2C(=O)CSC23C(=O)Nc2ccccc23)c1 (stereo not given) | 0
Cc1[nH]n(-c2ccccc2)c(=O)c1CCc1ccccc1 | 0
Cc1ccc(-n2c(SCC(N)=O)nnc2-c2ccc(Cl)cc2)cc1 | 0
CC1=C(C#N)c2nc(N)c(C#N)c(C)c2/C1=C\c1ccc(F)cc1 | 0
CCOc1cc(C(c2c(C)[nH][nH]c2=O)c2c(C)[nH][nH]c2=O)ccc1OCc1cccc2ccccc12 | 45
CCOC(=O)C1=C(C)N=c2s/c(=C\c3ccc(Cl)cc3)c(=O)n2C1c1ccc(C(C)C)cc1 (stereo not given) | 0
O=C1NC(=S)S/C1=C/c1ccc(F)cc1 | 0
COc1ccc(N=C2NC(=O)/C(=C/c3ccc(OCc4cccc(C(=O)O)c4)c(OC)c3)S2)cc1 | 0
O=C(COC(=O)c1ccc(NC(=O)c2ccc([N+](=O)[O-])cc2)cc1)c1ccccc1 | 0
COc1cccc(/C=C2\SC(=Nc3cccc(Cl)c3C)NC2=O)c1OCC(=O)O | 0
COc1ccc(S(=O)(=O)N=C2C(=O)N(c3ccccc3)N(C)C2C)cc1C (stereo not given) | 0
Cc1cccc(OCC(=O)NCC(=O)N/N=C/c2ccc(-c3ccc(C(=O)O)cc3)o2)c1 | 0
CCOc1cc(/C=C2/SC(=Nc3ccc4ccccc4c3)NC2=O)cc(Cl)c1OCC(=O)O | 99
CCc1cccc(C)c1NC(=O)CCn1nc(C)c2c(C)n(-c3ccccc3)nc2c1=O | 0
CN1c2ccccc2N(C)C1c1cccs1 | 0
O=C(Cc1ccccc1Cl)c1ccc(O)c(O)c1O | 101
CC(=O)NC1C(=O)N(c2ccccc2)N=C1C (stereo not given) | 0
Cc1nc(CN2CCN(c3nncc(-c4cccc5ccccc45)n3)CC2)cs1 | 0
O=C(O)c1cccc(N=C2C(=O)N(c3ccc(Cl)cc3Cl)C(=O)C2Cl)c1 (stereo not given) | 0
SMILES | ROC1-CUL1 inh
O=C(Cc1ccccc1)Nc1cc(Cl)ccc1O | 0
CCOc1ccc(/C=C2/C(=O)NN(c3ccc(I)cc3)C2=O)cc1 | 0
O=C1NN(c2ccc(F)cc2)C(=O)/C1=C\c1ccc(F)cc1 | 0
Cc1cccc(CN2CCC(C(=O)NCC3CCCO3)CC2)c1 (stereo not given) | 0
COc1ccc(OC)c(NC(=O)CN(C)C2CCCCC2)c1 | 0
COc1ccccc1C1CN(CC(=O)NC(c2ccco2)C(F)(F)F)Cc2ccccc2O1 (stereo not given) | 0
COc1ccc(/C=C2/C(=O)NN(c3cccc(C)c3)C2=O)cc1 | 0
CCCCCCCC1=NN2C(=N)/C(=C/c3ccc(-c4ccc(F)cc4)o3)C(=O)N=C2S1 | 0
CCOc1ccc2cc(S(=O)(=O)O)ccc2c1N | 0
CCCc1cc(C(=O)Nc2cc(OC)ccc2OC)n(C)n1 | 0
CCOC(=O)C1(Cc2ccc(OC)cc2)CCN(C(=O)CN(C)Cc2ccncc2)CC1 | 0
COc1ccc(N2CCN(C(=O)N3CCC(C)CC3)CC2)cc1 | 0
Cc1cc(C)nc(SCc2nn3c(Cc4ccccc4C)nnc3s2)n1 | 0
CCC1CCc2c(sc(NC(=O)c3c(C)noc3C)c2C(N)=O)C1 (stereo not given) | 74
O=C(/C=C/c1cccnc1)c1ccc2c(c1)OCCO2 | 71
COc1ccc(C2C3=C(N=c4s/c(=C/c5ccc(C(C)C)cc5)c(=O)n42)c2ccccc2CC3)cc1 (stereo not given) | 0
O=C(N/N=C/c1cc([N+](=O)[O-])ccc1O)c1ccc(C(=O)N/N=C/c2cc([N+](=O)[O-])ccc2O)o1 | 98
O=C(c1ccc2c(c1)OCO2)N1CCN(c2ccccc2Cl)CC1 | 0
CCSc1nnc(NC(=O)c2cc(-c3ccc(C)o3)nc3ccccc23)s1 | 81
COC(=O)c1c(O)ccc(-c2ccc(C)cc2)c1C(=O)OC | 0
Cc1csc(CNc2ccc(-c3nc(C4CC4)no3)cn2)n1 | 0
CC1(C)C2C[C@@H](COC(=O)NC(=O)c3ccccc3)[C@]3(C)[C@H](C21)C3(Cl)Cl (stereo not given in full) | 0
COc1ccc(C(=O)NCC(C)C)cc1C | 0
CCN=C1CC=CC=C(C(=O)/C=C/c2ccc(Cl)cc2Cl)C1=O | 0
Cc1ccc(N2NC(=O)/C(=C/c3ccc(F)cc3)C2=O)cc1 | 71
SMILES | ROC1-CUL1 inh
Cc1ccc(CCNC(=O)C2CCC(=O)N(Cc3ccccn3)C2)o1 (stereo not given) | 0
COc1cc(=O)n2c(c1C(=O)NCc1ccc3c(c1)OCO3)CCN(C(=O)CC1CCCC1)CC2 | 0
O=C(O)c1cccc(N=C2C(=O)c3ccccc3C(=O)C2N2CCOCC2)c1 (stereo not given) | 54
Cc1c(CC(=O)NCC(N)=O)c2c(n1CCc1ccccc1)CCCC2=O | 0
COCC(=O)Oc1c(Sc2ccc(C)cc2)c(C)nn1C(C)(C)C | 58.7
CN1C(=O)C(Cc2cc(Cl)ccc2O)=NC1=S | 27
